Bioassay records from PubChem.
miR-122 inh = activators of miR-122 sensor in Huh7 cells. Huh7 psiCHECK-miR122 Renilla luciferase sensor, 48 h. activation, % at 12.5 µM. 0.14% of 340,000 active;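 active = mean activation of 30% or more, with every replicate also reaching 30%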;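 note: 0% = median of neutral control wells and 100% = median of positive control wells; higher luciferase signal means stronger suppression of miR-122 activity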
The depositor's hits bear a star. This is one part of a sample in which hits are shown more often than they occur.

SMILES | miR-122 inh
COc1cccc(-n2nnnc2S(C)(=O)=O)c1 | 48*
COc1cccc(C#Cc2ccc3c(c2)O[C@@H](CN(C)S(=O)(=O)c2ccccc2F)[C@@H](C)CN([C@@H](C)CO)S3(=O)=O)c1 | 1
CO[C@@H]1CN(C)C(=O)c2ccc(NS(=O)(=O)c3ccc(C)cc3)cc2OC[C@H](C)N(C)C[C@@H]1C | 1
COc1ccccc1NC(=O)N(C)C[C@@H]1Oc2ncc(C#CCC(C)C)cc2C(=O)N([C@H](C)CO)C[C@H]1C | -4
C[C@@H]1CN([C@@H](C)CO)C(=O)c2cc(-c3cccc(C#N)c3)cnc2O[C@@H]1CN(C)Cc1ccccc1 | 3
COc1ccc(-c2cnc3c(c2)C(=O)N([C@H](C)CO)C[C@@H](C)[C@H](CN(C)C(=O)C2CCOCC2)O3)cc1 | -1
COCC#Cc1cnc2c(c1)C(=O)N([C@H](C)CO)C[C@@H](C)[C@@H](CN(C)C(=O)Nc1ccc(OC)cc1)O2 | 0
C[C@H](CO)N1C[C@H](C)[C@@H](CN(C)CC2CCCC2)Oc2ncc(C#Cc3cccc(F)c3)cc2C1=O | 6
COc1ccc(CN(C)C[C@@H]2OCCCC[C@@H](C)Oc3ccc(NC(=O)c4ccccc4)cc3C(=O)N([C@H](C)CO)C[C@@H]2C)cc1 | -95
CCC(=O)N(C)C[C@@H]1Oc2cc(C#Cc3cccnc3)ccc2S(=O)(=O)N([C@@H](C)CO)C[C@@H]1C | 4
CCCC#Cc1ccc2c(c1)O[C@@H](CN(C)S(C)(=O)=O)[C@@H](C)CN([C@@H](C)CO)S2(=O)=O | 8
CCCN(C)C[C@H]1Oc2ncc(C#CC3CCCCC3)cc2C(=O)N([C@H](C)CO)C[C@H]1C | 3
COCC#Cc1cnc2c(c1)C(=O)N([C@@H](C)CO)C[C@H](C)[C@H](CN(C)C(=O)Nc1ccc(OC)cc1)O2 | -23
O=C(NNS(=O)(=O)c1ccc(Cl)cc1)c1cccs1 | -116
CN(C)c1ccc(/C=C/c2ccc3ccccc3[n+]2C)cc1 | 49*
Cc1ccccc1OCC(=O)NNC(=O)Nc1ccc(Cl)cc1 | -144
CC(=O)N1[C@H](CNC(=O)C2CC2)[C@H](c2ccc(-c3ccccc3)cc2)[C@@H]1CO | -150
CC(C)NC(=O)Nc1ccc2c(c1)C(=O)N(C)[C@@H]1CC[C@@H](CC(=O)NCC(F)(F)F)O[C@@H]1CO2 | 37*
C[C@@H]1CN([C@H](C)CO)S(=O)(=O)c2ccc(C#Cc3ccccc3F)cc2O[C@@H]1CN(C)C(=O)Cc1ccncc1 | 52*
CCCN(C)C[C@@H]1Oc2cc(C#Cc3ccccc3F)ccc2S(=O)(=O)N([C@@H](C)CO)C[C@@H]1C | 1
COc1ccccc1-c1ccc2c(c1)O[C@H](CN(C)C(=O)Nc1ccccc1)[C@@H](C)CN([C@@H](C)CO)S2(=O)=O | -32
O=C(COC(=O)Cc1ccc(S(=O)(=O)N2CCOCC2)s1)Nc1ccc2c(c1)OCO2 | 31*
O=C(Nc1nc2ccc(S(=O)(=O)N3CCCC3)cc2s1)C1CCCCC1 | -130
C[C@H](CO)N1C[C@H](C)[C@@H](CN(C)S(=O)(=O)c2ccccc2)Oc2ncc(C#CC3(O)CCCC3)cc2C1=O | 3
Cc1cccc(NC(=O)Nc2ccc3c(c2)C(=O)N(C)[C@H]2CC[C@@H](CC(=O)NCc4ccccc4Cl)O[C@H]2CO3)c1 | 37*
SMILES | miR-122 inh
COc1cccc(C#Cc2ccc3c(c2)O[C@H](CN(C)C(=O)CN2CCOCC2)[C@H](C)CN([C@H](C)CO)S3(=O)=O)c1 | 4
COc1cccc(C(=O)Nc2ccc3c(c2)C(=O)N(C)[C@@H]2CC[C@@H](CC(=O)N[C@H](C)c4ccccc4)O[C@@H]2CO3)c1 | 47*
CCC(=O)Nc1ccc2c(c1)OC[C@@H](C)N(C(=O)CN1CCOCC1)C[C@@H](C)[C@H](OC)CN(C)C2=O | -8
CCOc1cc(NC(=O)c2ccccn2)c(OCC)cc1NC(=O)c1ccc(Cl)cc1 | 34*
Cc1cccc(C(=O)Nc2cccc(S(=O)(=O)NCc3ccco3)c2)c1 | -95
COc1cccc(C(=O)Nc2cc([N+](=O)[O-])ccc2N2CCN(C)CC2)c1 | -292
O=C(Nc1ccccc1)c1cc([N+](=O)[O-])ccc1NC1CCCCC1 | -123
C[C@H]1CN([C@@H](C)CO)C(=O)c2cc(C#CC(C)(C)O)cnc2O[C@H]1CN(C)Cc1cncnc1 | -109
COCC#Cc1ccc2c(c1)O[C@@H](CN(C)C(=O)C1CCCCC1)[C@H](C)CN([C@@H](C)CO)S2(=O)=O | -10
COc1ccc(-c2cc(C3CCN(c4ccc(C(C)=O)cc4[N+](=O)[O-])CC3)[nH]n2)cc1 | 45*
CC(=O)N(C)C[C@H]1Oc2cc(C#C[C@@H](C)O)ccc2S(=O)(=O)N([C@H](C)CO)C[C@@H]1C | 6
CCC(=O)N1[C@H](CN(CC)C(=O)c2cccc(F)c2)[C@H](c2ccccc2)[C@@H]1CO | -125
C[C@@H]1CN([C@@H](C)CO)S(=O)(=O)c2ccc(C3=CCCCC3)cc2O[C@H]1CN(C)C(=O)CC1CC1 | 2
C[C@H](CO)N1C[C@H](C)[C@@H](CN(C)C(=O)Nc2cccc(F)c2)Oc2cc(/C=C/c3ccccc3)ccc2S1(=O)=O | -16
C[C@H](CO)N1C[C@H](C)[C@H](CN(C)C(=O)C2CCC2)Oc2cc(-c3ccc(C(=O)N(C)C)cc3)ccc2S1(=O)=O | 55*
C[C@H]1CN([C@@H](C)CO)C(=O)c2cc(C3=CCCCC3)cnc2O[C@H]1CN(C)C(=O)c1ccc(F)cc1 | 2
CCCC(=O)Nc1ccc2c(c1)C(=O)N(C)[C@@H]1CC[C@H](CC(=O)NCC(F)(F)F)O[C@H]1CO2 | 37*
C/C=C/c1ccc2c(c1)O[C@H](CN(C)C(=O)c1cnccn1)[C@H](C)CN([C@@H](C)CO)S2(=O)=O | 44*
Cc1c(NC(=O)/C=C/c2cn(-c3ccccc3)nc2-c2ccccc2)c(=O)n(-c2ccccc2)n1C | 37*
COCC#Cc1cnc2c(c1)C(=O)N([C@H](C)CO)C[C@@H](C)[C@@H](CN(C)C(=O)Nc1ccccc1OC)O2 | -7
CO[C@H]1CN(C)C(=O)c2ccc(NC(=O)NC(C)C)cc2OC[C@@H](C)NC[C@H]1C | -13
C[C@H](CO)N1C[C@H](C)[C@@H](CN(C)Cc2cncnc2)Oc2cc(-c3cncnc3)ccc2S1(=O)=O | 5
C[C@H](CO)N1C[C@H](C)[C@H](CN(C)Cc2ccc(F)cc2)Oc2ncc(-c3ccccc3)cc2C1=O | 1
CCC(=O)N(C)C[C@@H]1Oc2ncc(C#Cc3ccc(OC)cc3)cc2C(=O)N([C@@H](C)CO)C[C@@H]1C | 9
C[C@@H]1CN([C@@H](C)CO)C(=O)c2cc(/C=C/c3ccccc3)cnc2O[C@@H]1CN(C)C(=O)C1CCC1 | -2
Cc1noc(C)c1NC(=O)Nc1cccc2c1O[C@@H](CN(C)Cc1ccc(Cl)c(Cl)c1)[C@@H](C)CN([C@H](C)CO)C2=O | -114
C[C@@H]1CN([C@@H](C)CO)S(=O)(=O)c2ccc(-c3cccc(C#N)c3)cc2O[C@@H]1CN(C)C(=O)c1ccccc1 | -8
